HCMV antiviral: qHTS Assay for inhibitors of the human cytomegalovirus (HCMV). 410,000 tested, 4.5% active. activity change, negative = inhibition, % at 57.5 µM. HFF cells, HCMV-luciferase reporter, 72 h; hits give low values; in the data active = activity change below about -60%; inconclusive = no clear call, values can overlap the other calls; inactive = above about -39%
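Two compound doses tested in HFFs infected with HCMV-luciferase, MOI 1 PFU/cell, 72 h at 37C. Lysate luminescence read with OneGlo; data normalized against buffer-only and 10uM Salinomycin inhibitor controls.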
Pf growth 48h: Primary qHTS for delayed death inhibitors of the malarial parasite plastid, 48 hour incubation; 310,000 tested, 5.9% active; P. falciparum luciferase growth in erythrocytes, 48 h; Potency, µM (highest dose often 28.7 µM), for inactives: at the top dose activity change, negative = inhibition, most hits filed as inhibitors; also: potency is read from the fitted curve at half-maximal effect
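Growth was read as firefly luciferase luminescence after a 48 h, 37 C, 5% CO2 exposure of compounds to reporter-bearing P. falciparum cultures (0.1% parasitemia, 2% hematocrit final) in Albumax-supplemented RPMI 1640.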
Pf growth 96h: Primary qHTS for delayed death inhibitors of the malarial parasite plastid, 96 hour incubation | P. falciparum luciferase reporter growth, 96 h | Potency, µM (titrated, usually from 28.7 µM), for the others: at the top dose activity change, negative = inhibition, usual class: inhibitors | 320,000 tested, 6.9% active | AID 504834, 2011; also: potency is read from the fitted curve at half-maximal effect
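Infected RBCs, 2% Hct / 0.05% parasitemia final; luciferase-reporter P. falciparum; cpd 96 h, 37 C, 5% CO2; luciferase detection reagent; luminescence.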
HCV inhibitor: qHTS Assay for Inhibitors of Hepatitis C Virus (HCV) | Potency, µM (highest dose often 41.8 µM), for inactives: top-dose activity change, negative = inhibition, most hits filed as inhibitors | AID 651820, 2012 | Huh7.5.1 HCVcc-Cre infection, luciferase reporter, 44 h | 340,000 tested, 3.4% active; also: potency is read from the fitted curve at half-maximal effect
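Luciferase read-out (15 sec integration) after a 15 min room-temperature substrate step quantifies HCVcc-Cre infection. Cells, 1,000 per well, had compound added 4 h post-plating, then virus at ~0.5 moi, and were cultured 44 h.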
Marburg entry inh: qHTS for inhibitors of binding or entry into cells for Marburg Virus | Marburg virus pseudotyped entry inhibition, cell reporter | 300,000 tested, 1.8% active | Potency, µM (series often up to 37.8 µM), inactives show at the highest dose activity change, negative = inhibition, actives largely listed as inhibitors; calls by dose curve; tested in HEK293 cells; also: potency is read from the fitted curve at half-maximal effect
LASV entry inh: qHTS for Inhibitors of binding or entry into cells for Lassa Virus; Lassa virus pseudotype entry inhibition, cell reporter; Potency, µM (titrated, usually from 37.9 µM), inactives show at the top dose activity change, negative = inhibition, usual class: inhibitors; 300,000 tested, 1.2% active; calls by dose curve; tested in HEK293 cells; also: potency is read from the fitted curve at half-maximal effect; nearly all actives have a fitted effect of over 50% in size
The depositor's hits bear a star; ? = inconclusive; / = no result given; ! = not confirmed by another sample; [ ] = dose if it differs, or a comment. Hits are enriched below; roughly 14% of the tested compounds scored in any of these assays. Unless noted, calls follow the shape of the dose curve; as a rule, active = well fitted inhibition curve with a large enough effect; inconclusive = small, poorly fitted or top-dose-only effect, or another doubt; inactive = no such curve, though single readings can be large or run the other way. % is scaled to controls: 0 for no effect and ±100 for the full control effect.

SMILES	HCMV antiviral	Pf growth 48h	Pf growth 96h	HCV inhibitor	Marburg entry inh	LASV entry inh
CC(C)CCNC(=O)c1sc2ccc(S(=O)(=O)N3CCCCC3)cc2c1N	0	13µM*	0%	?	?	-27%[46.1 µM]
CCCCN(C)C(=O)Cn1c(=O)oc2cc(S(=O)(=O)N3CC(C)CC(C)C3)ccc21 (stereo not drawn)	?	?	13µM*	-9%	/	/
COc1ccc(-c2c(-c3ccc(OCC(=O)NN)cc3O)n[nH]c2C)cc1OC	38	?	?	-8%	?	-31%[46.1 µM]
COc1ccc(C(CCN2CCN(c3ccccc3)CC2)c2c(OC)cc(OC)c3c(-c4ccccc4)cc(=O)oc23)cc1 (stereo not drawn)	-29	3.3µM*	4.7µM*	-21%	/	/
Cc1ccc(C(C)C)c2c1C(c1ccc3c(c1)OCO3)CC(=O)O2 (stereo not drawn)	-15	/	/	13µM*	/	/
O=C(/C(C=Nc1ccc(Br)cc1)=C(/O)c1ccco1)C(F)(F)F	129	228%	2.9µM*	-3%	?	?
CCNC(=O)N(C)C[C@H]1N[C@@](Cc2ccccc2)(C(=O)OC)[C@H]2C(=O)N(C)C(=O)[C@@H]12	1	/	/	0%	/	/
COc1ccccc1CC(=O)Nc1ccc(-c2noc(COc3ccc(Br)cc3)n2)cc1	-27	/	-20%	-26%	?	?
CC(C)C[C@@H]1NC(=O)[C@H](Cc2ccccc2)N(C)C(=O)[C@H](C)NC(=O)c2ccccc2NC(=O)[C@H](Cc2ccc(O)cc2)N(C)C1=O	-30	3.7µM*	?	8.9µM*	/	/
N=C(N)SCc1cn(-c2ccccc2)nc1-c1ccc(Br)cc1	-87*	0%	0%	?	?	?
Cc1csc(SCC(=O)c2ccc(S(=O)(=O)N3CCOCC3)cc2)n1	18	?	10µM*	-5%	-8%	-7%
CCN(CC)CCCNC(=O)c1cn(CC)c2ccc(S(=O)(=O)N3CCC(C)CC3)cc2c1=O	-21	/	/	/	0%[46.1 µM]	-3%[46.1 µM]
COc1cc2ncnc(NCc3ccccc3Cl)c2cc1OC	-30	?	?	-21%	/	/
CCC(C)(C)n1nnnc1CN(Cc1ccc(Cl)cc1)Cc1ccco1	-64*	10µM*	?	?	?	-9%
O=C(c1cccc(N2C(=O)C3C4C=CC(C4)C3C2=O)c1)N1CCN(c2ccccc2Cl)CC1 (stereo not drawn)	0	-1%	19%	?	/	/
CC(C)Oc1cccc(C(=O)NC(=S)N2CCN(c3ccc(C(F)(F)F)cc3[N+](=O)[O-])CC2)c1	-22	-9%	70%	?	?	?
CCOC(=O)Cc1csc(NC(=O)Nc2ccc(OC(F)(F)F)cc2)n1	30	12µM*	9.3µM*	10µM*	?	?
CC(NC(=O)Cn1c(-c2cccs2)cc2cc(F)ccc21)c1ccccc1 (stereo not drawn)	-37	/	/	/	/	-17%[46.1 µM]
CCOC(=O)N1CCC(Nc2c(Nc3ccc(F)cc3)c(=O)c2=O)CC1	23	10µM*	?	-14%	3%	-10%
CCOC(=O)C1(C)CCCN(C(=O)CCc2ccccc2)C1 (stereo not drawn)	-25	/	/	/	/	/
Cn1nc(-c2ccccn2)nc2c(=O)n(C)c(=O)nc1-2	-101*	2.9µM*	2.9µM*	2µM*	/	/
CCc1ccc2c(c1)c1nnc(NN)nc1n2C	15	12µM*	?	-25%	10%[46.1 µM]	-1%
O=C(Nc1ccc(CN2CCOCC2)cc1)c1ccc(Cl)cc1	?	55%	41%	1%	/	/
Cn1c(/C=C/c2cccc([N+](=O)[O-])c2)c([N+](=O)[O-])c(=O)n(C)c1=O	-102*	?	?	?	8.9µM*	?
CCn1cnc2c(Nc3cccc(Cl)c3)nc(N[C@@H]3CCCC[C@H]3N)nc21	/	/	/	/	6.3µM*	/
SMILES	HCMV antiviral	Pf growth 48h	Pf growth 96h	HCV inhibitor	Marburg entry inh	LASV entry inh
CCCCN(C(=O)c1ccc(S(=O)(=O)N(C)C)cc1)c1nc2ccccc2s1	-2	?	1.9µM*	29%	8%	6%
O=C(CSc1ccc(-c2cccnc2)nn1)Nc1ccc(F)cc1	17	-3%	?	/	6%	7%
Cc1ccccc1Cn1c(C)nc2ccccc21	-87*	?	29%	5.6µM*	?	?
O=C(NCCc1ccc(Cl)cc1)Nc1cccc(Cl)c1	-11	?	93%	?	?	?
CCOc1cc(C(=O)Nc2ccc(C)cc2C)ccc1OCC(=O)N1CCCCC1	-12	?	?	-19%	-14%	-18%
COc1ccc(CCC(=O)Nc2ccc(N3CCOCC3)c(S(=O)(=O)Nc3ccc(OC)cc3)c2)cc1	-14	/	/	?	/	/
CC(=O)Nc1ccc(/C=N/NC(=O)c2cccc(S(=O)(=O)N3CCOCC3)c2)cc1	-102*	22%	17%	27%	?	-4%
Cc1ccc(/C=N/NC(=O)c2ccco2)cc1	13	150%	245%	3%	?	?
O=C1Oc2ccccc2C(=O)C1C(CC(O)c1ccc(-c2ccc(Br)cc2)cc1)c1ccccc1 (stereo not drawn)	/	-3%	-25%	/	/	/
C[C@H]1COc2cccc(NCCO)c2S(=O)(=O)N1	3	/	/	/	/	6%[46.1 µM]
COc1ccc(N2C(=NC(=O)C3CCCCC3)SC3CS(=O)(=O)CC32)cc1OC (stereo not drawn)	-9	5%	16%	3%	/	/
CCOC(=O)C1=CCN(S(=O)(=O)c2ccc(C)cc2)C1c1ccc(CC)cc1 (stereo not drawn)	-97*	/	/	/	/	/
Cc1ccccc1CCNCc1c(C(=O)O)c(C)n(Cc2c(F)cccc2Cl)c1C	5	/	/	/	10%[46.1 µM]	3%[46.1 µM]
Cn1cnc(S(=O)(=O)N2CCCCC2c2cc(C(=O)NCc3ccc(Cl)c(Cl)c3)no2)c1 (stereo not drawn)	45	/	/	/	/	/
Cc1ccc(C)c(N2CCN(C(=O)C3CCCCN3S(=O)(=O)c3ccc(F)cc3)CC2)c1 (stereo not drawn)	-19	?	/	?	10µM*!	-25%
O=C(Nc1ccc2c(c1)OCCO2)C(c1cc2ccccc2o1)N1CCN(C/C=C/c2ccccc2)CC1 (stereo not drawn)	-36	/	/	/	/	/
Cc1cc(C)c2nc(N3CCCC(C(=O)NC4CCCC4)C3)sc2c1 (stereo not drawn)	39	8%	5.2µM*	-27%	-23%[46.1 µM]	5%[46.1 µM]
CCOC(=O)c1ccc(N2N=C(C)/C(=C/C=C/c3ccco3)C2=O)cc1	8	-13%	13µM*	-10%	-29%	?
